The campaign covered roughly 5,500 compounds. About 2,000 (36%) were called active. Roughly 18% stayed inconclusive and do not appear here. Rule as the data show it: active = normalized growth mostly below about 0.91 (no sharp cut-off); inconclusive = no clear call, values can overlap the other calls; inactive = mostly above about 0.92. This is one part of the list.
Assay: chemical genetic growth profiling, strain panel (AID 1159580);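 also: tested at 20 µM; growth read once vehicle control cultures reached saturation at 30 °C; 1 = growth at the plate median or of vehicle wells; lower values mean less growth of the strain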
Conditions: S. cerevisiae deletion strains, growth OD
[1] = locus YAR019C, strain CDC15, active compounds read low
[2] = locus YBL105C, strain PKC1, active compounds read low
[3] = locus YBR135W, strain CKS1, active compounds read low
[4] = locus YBR136W, strain MEC1, active compounds read low
[5] = locus YBR160W, strain CDC28, active compounds read low
[6] = locus YDL017W, strain CDC7, active compounds read low
[7] = locus YDL028C, strain MPS1, active compounds read low
[8] = locus YDL101C, strain DUN1, active compounds read low
[9] = locus YDL108W, strain KIN28, active compounds read low
[10] = locus YDL132W, strain cdc53, active compounds read low
[11] = locus YDL214C, strain PRR2, active compounds read low
[12] = locus YDR052C, strain DBF4, active compounds read low
[13] = locus YDR054C, strain cdc34, active compounds read low
[14] = locus YDR226W, strain ADK1, active compounds read low
[15] = locus YDR477W, strain SNF1, active compounds read low
[16] = locus YER123W, strain YCK3, active compounds read low
[17] = locus YER133W, strain GLC7, active compounds read low
[18] = locus YFL009W, strain cdc4, active compounds read low
[19] = locus YFL029C, strain CAK1, active compounds read low
[20] = locus YFR003C, strain YPI1, active compounds read low
[21] = locus YFR019W, strain FAB1, active compounds read low
[22] = locus YFR028C, strain CDC14, active compounds read low
[23] = locus YGR040W, strain KSS1, active compounds read low
[24] = locus YGR052W, strain FMP48, active compounds read low
[25] = locus YGR092W, strain DBF2, active compounds read low
[26] = locus YHR030C, strain SLT2, active compounds read low
[27] = locus YHR079C, strain IRE1, active compounds read low
[28] = locus YHR082C, strain KSP1, active compounds read low
[29] = locus YHR205W, strain SCH9, active compounds read low
[30] = locus YIL147C, strain SLN1, active compounds read low
[31] = locus YJL095W, strain BCK1, active compounds read low
[32] = locus YJL128C, strain PBS2, active compounds read low
[33] = locus YJL157C, strain FAR1, active compounds read low
[34] = locus YJR016C, strain ILV3, active compounds read low
[35] = locus YJR066W, strain TOR1 (second series), active compounds read low
[36] = locus YJR066W, strain TOR1, active compounds read low
[37] = locus YKL048C, strain ELM1, active compounds read low
[38] = locus YKL067W, strain YNK1, active compounds read low
[39] = locus YKL101W, strain HSL1, active compounds read low
[40] = locus YKL193C, strain SDS22, active compounds read low
[41] = locus YKL203C, strain TOR2, active compounds read low
[42] = locus YLR113W, strain HOG1, active compounds read low
[43] = locus YLR133W, strain CKI1, active compounds read low
[44] = locus YLR403W, strain SFP1, active compounds read low
[45] = locus YML070W, strain DAK1, active compounds read low
[46] = locus YMR001C, strain CDC5, active compounds read low
[47] = locus YMR205C, strain PFK2 (second series), active compounds read low
[48] = locus YMR277W, strain FCP1, active compounds read low
[49] = locus YNL006W, strain LST8, active compounds read low
[50] = locus YNL020C, strain ARK1, active compounds read low
[51] = locus YNL161W, strain CBK1, active compounds read low
[52] = locus YNL183C, strain NPR1, active compounds read low
[53] = locus YNL207W, strain RIO2, active compounds read low
[54] = locus YNL222W, strain SSU72, active compounds read low
[55] = locus YNL307C, strain MCK1 (second series), active compounds read low
[56] = locus YOL078W, strain AVO1, active compounds read low
[57] = locus YOL136C, strain PFK27, active compounds read low
[58] = locus YOR061W, strain CKA2, active compounds read low
[59] = locus YOR119C, strain RIO1, active compounds read low
[60] = locus YOR231W, strain MKK1, active compounds read low
[61] = locus YOR329C, strain SCD5, active compounds read low
[62] = locus YPL031C, strain PHO85, active compounds read low
[63] = locus YPL153C, strain RAD53, active compounds read low
[64] = locus YPL204W, strain HRR25, active compounds read low
[65] = locus YPL209C, strain IPL1, active compounds read low
[66] = locus YPL256C, strain CLN2, active compounds read low
[67] = locus YPR025C, strain CCL1, active compounds read low
[68] = locus YPR106W, strain ISR1, active compounds read low
[69] = locus YPR111W, strain DBF20, active compounds read low
[70] = strain NNK1, active compounds read low
[71] = strain TSCII, active compounds read low

Measured: normalized growth

CSc1n[nH]c(-c2cc(C(F)(F)F)cc(C(F)(F)F)c2)n1
active: [26] 0.671 | [42] 0.615 | [66] 0.709
inactive: [1] 0.939 | [2] 0.952 | [3] 0.946 | [4] 0.948 | [5] 0.939 | [6] 0.955 | [7] 0.939 | [8] 0.973 | [9] 0.918 | [10] 0.955 | [11] 0.892 | [12] 0.977 | [13] 0.938 | [14] 0.942 | [15] 0.895 | [16] 0.892 | [17] 0.935 | [18] 0.92 | [19] 0.918 | [20] 0.953 | [21] 0.979 | [22] 0.936 | [23] 0.893 | [24] 0.92 | [25] 0.894 | [27] 0.82 | [28] 0.914 | [29] 0.785 | [30] 0.941 | [31] 0.791 | [32] 0.859 | [33] 0.938 | [34] 0.947 | [35] 0.939 | [36] 0.859 | [37] 0.904 | [38] 0.887 | [39] 0.853 | [40] 0.939 | [41] 1 | [43] 0.904 | [44] 0.927 | [45] 0.878 | [46] 0.937 | [47] 0.925 | [48] 0.921 | [49] 0.945 | [50] 0.897 | [51] 0.948 | [52] 0.868 | [53] 0.947 | [54] 0.927 | [55] 0.856 | [56] 0.953 | [57] 0.84 | [58] 0.937 | [59] 0.942 | [60] 0.776 | [61] 0.95 | [62] 0.885 | [63] 0.887 | [64] 0.864 | [65] 0.952 | [67] 0.946 | [68] 0.929 | [69] 0.952 | [70] 0.917 | [71] 0.937

Fc1cccc(Cl)c1CSc1n[nH]c(-c2cc(C(F)(F)F)cc(C(F)(F)F)c2)n1
inactive: [1] 0.973 | [2] 0.981 | [3] 0.981 | [4] 0.982 | [5] 0.977 | [6] 0.987 | [7] 0.961 | [8] 0.986 | [9] 0.97 | [10] 0.975 | [11] 0.916 | [12] 0.994 | [13] 0.973 | [14] 0.971 | [15] 0.891 | [16] 0.918 | [17] 0.939 | [18] 0.961 | [19] 0.973 | [20] 0.977 | [21] 0.913 | [22] 0.973 | [23] 0.898 | [24] 0.925 | [25] 0.914 | [27] 0.836 | [28] 0.871 | [29] 0.821 | [30] 0.98 | [31] 0.79 | [32] 0.957 | [33] 0.926 | [34] 0.981 | [35] 0.918 | [36] 0.873 | [37] 0.974 | [38] 0.916 | [39] 0.889 | [40] 0.975 | [41] 1.01 | [43] 0.902 | [44] 0.926 | [45] 0.907 | [46] 0.97 | [47] 0.937 | [48] 0.959 | [49] 0.983 | [50] 0.905 | [51] 0.976 | [52] 0.933 | [53] 0.978 | [54] 0.965 | [55] 0.744 | [56] 0.976 | [57] 0.878 | [58] 0.911 | [59] 0.943 | [60] 0.846 | [61] 0.983 | [62] 0.896 | [63] 0.894 | [64] 0.868 | [65] 0.979 | [67] 0.981 | [68] 0.97 | [69] 0.945 | [70] 0.96 | [71] 0.972
active: [26] 0.372 | [42] 0.773 | [66] 0.811
